# Values joined by “and” are separate entries in the source; they are usually repeats but may differ in a detail not shown here. Identical values can stand only once. Records with an inconclusive call do not appear. Active and inactive are the calls of the source. Calls come from the whole dose curve; as a rule, active = well fitted cell-killing curve with a large enough effect; inconclusive = small, poorly fitted or top-dose-only effect; inactive = flat fitted curve, though single readings scatter.
# Assay: Cellular viability qHTS for adrenocortical cancer (ACC) cell line SW-13 (AID 1963989); note: nearly all actives have a fitted effect of over 65% in size;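 for activity (max response): cells grown in serum-free medium with ITS supplement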
# Details: SW-13 ACC cells viability, CellTiter-Glo, 48 h; activity (max response): stronger effect = lower value
# Text: PI: Naris Nilubol, MD Surgical Oncology Program, National Cancer Institute (NCI) National Institute of Health (NIH), Bethesda, Maryland Adrenocortical cancer (ACC) is a rare malignancy with poor survival outcomes and few treatment options. Currently, mitotane is the only FDA-approved therapy for ACC. Although adjuvant radiation therapy is rarely utilized, it has the potential to improve survival in select cases. Through a quantitative high-throughput drug screen (qHTS), we identified auranofin (AF), a thioredoxin reductase (TXNRD) inhibitor, as a promising candidate drug. This study aims to evaluate whether AF can enhance the efficacy of radiation therapy in the treatment of ACC. Two human ACC cell lines, SW-13 and NCI-H295R, were screened using the National Center for Advancing Translational Sciences (NCATS) Pharmaceutical Collection (NPC) and the Mechanism Interrogation PlatE (MIPE) library (~4,991 compounds). CellTiter-Glo (Cat # G7570, Promega, Madison, WI) was utilized to measure cell viability. Described herein are the results of the corresponding viability assay.
# PROTOCOL TABLE (as described by Inglese J, Shamu CE and Guy RK. 2007) SEQUENCE No. (e.g., 1, 2, 3, etc.); […] (e.g., Cells, Incubation, Reagent, etc.); VALUE; DESCRIPTION. 1; Cells; 5 uL; white, solid-bottom, 1536-well tissue-culture treated plates. 2; Time; overnight culture at 37C with 5% CO2. 3; Compounds and control; 23 nL; Kalypsis pin tool (Wako USA) equipped with a 1536-well pin head to transfer to the assay plates. 4; Time; 48 hours; 37C with 5% CO2. 5; Reagent; 4 uL; CellTiter-Glo luminescent substrate mix. 6; Time; 20 min at room temperature. 7; Detection; Luminescence; ViewLux plate reader NOTES (numbers refer to Sequence numbers above) 1. SW13 cells were harvested from a T175 flask and resuspended in ITS-supplemented DMEM serum-free medium at a concentration of 300 000 cells/mL. Then 5 uL of resuspended cells were dispensed into each well of white, solid-bottom, 1536-well tissue-culture-treated plates using a multidrop combi dispenser. The plates were covered with stainless steel gasket lids. 2-3. The plates were cultured overnight at 37C with 5% CO2. Twenty-three nL of compounds (eight selected concentrations from the NPC / MIPE) or positive control (10 mM stock of bortezomib) in DMSO was transferred to each well of the assay plate using a pin tool (Kalypsys, San Diego, CA, USA). The final concentration of the compounds in the 5 uL assay volume ranged from 0.5 nM to 46 uM. 4-6. After 48 hours of incubation at 37C and 5% CO2, 4 uL of CellTilter-Glo luminescent substrate mix (Promega, Madison, WI, USA) was added to each well. Then the plates were incubated for 20 minutes at room temperature. 7. After incubation, luminescence was measured using a ViewLux plate reader (PerkinElmer, Waltham, MA, USA) with a clear filter was used to measure the number of metabolically competent cells. To determine compound activity in the qHTS assay, the titration-response data for each sample was plotted and modeled by a four-parameter logistic fit yielding IC50 and efficacy (maximal response) values. […] REFERENCES: Inglese J, Shamu CE and Guy RK, Reporting data from high throughput screening of small molecule libraries, Nature Chemical Biology, 2007, 3(8): 438-441. doi.org/10.1038/nchembio0807-438.
# % is set by controls: 0 for no effect and ±100 for the full control effect.
Structure (SMILES),activity (max response),Potency
Cc1ccccc1-n1c(Cn2ncc3c(N)ncnc32)nc2cccc(C)c2c1=O,2.46% (inactive),–
CN1C(=O)COc2c(C(=O)NC3CN4CCC3CC4)cc(Cl)cc21 (stereo not given),0.49% (inactive) and -6.93% (inactive),–
C=CCN1CC[C@]23c4c5ccc(O)c4O[C@H]2C(=O)CC[C@@]3(O)[C@H]1C5,-2.59% (inactive),–
C[C@]12CC[C@@H]3c4ccc(OC(=O)N(CCCl)CCCl)cc4CC[C@H]3[C@@H]1CC[C@@H]2OP(=O)(O)O,-13.4% (inactive),–
NN=C(N)N,12.8% (inactive),–
CN[C@@H](C)[C@H](O)c1ccccc1,-4.49% (inactive),–
O=C(Nc1ccccc1-c1ccc(Cl)cc1)c1cccnc1Cl,-12.7% (inactive),–
CN1CCC(O)(c2ccc(F)cc2)C(C(=O)c2ccc(F)cc2)C1 (stereo not given),0.424% (inactive),–
COC[C@@H](NC(C)=O)C(=O)NCc1ccccc1,8.1% (inactive) and 13.7% (inactive),–
Fc1ccc(C(OCCN2CCN(CCCc3ccccc3)CC2)c2ccc(F)cc2)cc1,–,5.8 µM (active) and 14.1 µM (active)
CC(C)NCC(O)c1ccccc1Cl (stereo not given),5.55% (inactive),–
CC(C)(C)NCC(O)c1cc(Cl)c(N)c(Cl)c1 (stereo not given),11.4% (inactive),–
C#CC(O)(C=CCl)CC (stereo not given),7.7% (inactive),–
C[C@](O)(COc1ccc(C#N)cc1)C(=O)Nc1ccc(C#N)c(C(F)(F)F)c1,–,22.4 µM (active)
C=CCC1(C(C)CC)C(=O)NC(=O)NC1=O (stereo not given),0.393% (inactive),–
C[C@]12CC[C@H]3[C@@H](CCC4=CC(=O)CC[C@@H]43)[C@@H]1CC[C@@H]2OC(=O)CCc1ccco1,-19.1% (inactive),–
CCN(CC)CCOC(=O)C(O)(c1ccccc1)c1ccccc1,1.88% (inactive),–
CCC1(CC)C(=O)C=CNC1=O,0.834% (inactive),–
CCOC(C(=O)OCCN(C)C)(c1ccccc1)c1ccccc1,-0.322% (inactive),–
CC(C)=CC1C(C(=O)OCN2C(=O)C3=C(CCCC3)C2=O)C1(C)C (stereo not given),-13.2% (inactive),–

Structure (SMILES),activity (max response),Potency
NC1=NC(=O)C(c2ccccc2)O1 (stereo not given),8.75% (inactive),–
CCOC(=O)C1(c2ccccc2)CCN(CCc2ccc(N)cc2)CC1,-18.4% (inactive),–
CC(=O)OC[C@H]1O[C@@H]([S-])[C@H](OC(C)=O)[C@@H](OC(C)=O)[C@@H]1OC(C)=O.CC[PH+](CC)CC.[Au],–,0.708 µM (active)
C[C@H](N)C(=O)c1ccccc1,-8.86% (inactive),–
CN(C)CCc1ccc(O)cc1,-2.47% (inactive),–
CC1=C2[C@H]3OC(=O)[C@@H](C)[C@@H]3CC[C@@]2(C)C=CC1=O,-9.75% (inactive),–
COP(=S)(OC)SCN1C(=O)c2ccccc2C1=O,6.58% (inactive),–
O=c1[nH]oc2c1CCNC2,5.4% (inactive),–
CCN(Cc1ccc(Cl)nc1)/C(=C/[N+](=O)[O-])NC,3.71% (inactive),–
C=C(C)[C@H]1CN[C@H](C(=O)O)[C@H]1CC(=O)O,7.33% (inactive),–
CCN(CC)CCN1C(=O)CN=C(c2ccccc2F)c2cc(Cl)ccc21,2.24% (inactive),–
Oc1ccc(Cl)cc1,10.2% (inactive),–
CCCCC1C(=O)NC(=O)N(C2CCCCC2)C1=O (stereo not given),-4.2% (inactive),–
CCc1ccc(C2CCNCC2)cc1,-14% (inactive),–
O=C(CCCCl)c1ccc(F)cc1,6.97% (inactive),–
CC(C)(O)C(Cl)(Cl)Cl,9.4% (inactive),–
CN1[C@H]2CC(O)C[C@H]1[C@H]1O[C@H]12 (stereo not given in full),10.2% (inactive),–
C[C@@H]1CC[C@@]2(OC1)O[C@H]1C[C@H]3[C@@H]4CC=C5C[C@@H](O[C@@H]6O[C@H](CO)[C@@H](O[C@@H]7O[C@@H](C)[C@H](O)[C@@H](O)[C@H]7O)[C@H](O)[C@H]6O[C@@H]6O[C@@H](C)[C@H](O)[C@@H](O)[C@H]6O)CC[C@]5(C)[C@H]4CC[C@]3(C)[C@H]1[C@@H]2C,–,3.55 µM (active)
C=C[C@H]1CN2CCC1C[C@@H]2[C@@H](O)c1ccnc2ccccc12 (stereo not given in full),-20.5% (inactive),–
Cc1ccc(N=CN(C)C=Nc2ccc(C)cc2C)c(C)c1,9.45% (inactive),–

# — PubChem BioAssay (NCATS)
